Laboratory results published in PubChem BioAssay (Tox21).
Records with an inconclusive call do not appear. Activity calls are given as the source filed them. Unless noted, calls come from the whole dose curve; as a rule, active = well fitted curve in the direction sought with a large enough effect in the repeat runs; inconclusive = weak or mixed curves; inactive = no such curve, though single readings can be large; an effect the other way counts as inactive or inconclusive.

Key:
[1] = qHTS assay to identify small molecule agonists of the peroxisome proliferator-activated receptor delta (PPARd) signaling pathway - cell viability counter screen (AID 743211); note: nearly all actives have a fitted effect of over 55% in size
How it was run: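 Luminescent ATP viability assay (CellTiter-Glo, 30 min RT) in UAS-bla HEK293H cells carrying the PPAR delta reporter construct, 3000 cells/well, after a 17 h compound treatment at 37 C.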

[2] = target: Peroxisome proliferator-activated receptor delta (Homo sapiens) (UniProt Q03181); experiment: qHTS assay to identify small molecule agonists of the peroxisome proliferator-activated receptor delta (PPARd) signaling pathway (AID 743212; calls by dose curve)
How it was run: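 Tox21 library screened in GeneBLAzer PPARd UAS-bla HEK293H cells. After compound treatment at 37 C, a FRET-based beta-lactamase substrate was applied for 2 h and fluorescence recorded.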

[3] = qHTS assay to identify small molecule antagonists of the peroxisome proliferator-activated receptor delta (PPARd) signaling pathway - cell viability counter screen (AID 743213); note: nearly all actives have a fitted effect of over 50% in size
How it was run: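 Luminescence from CellTiter-Glo, added after the bla read and incubated 30 min at room temperature, gives viability of HEK293H PPARd-bla cells exposed to compounds for 17 h at 37 C with 300 nM L165041.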

[4] = qHTS assay to identify small molecule agonists of the farnesoid-X-receptor (FXR) signaling pathway - cell viability counter screen (AID 743218); note: nearly all actives have a fitted effect of over 45% in size
How it was run: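 Same-well cytotoxicity check on FXR-UAS-bla HEK 293T cells: 5 h attachment, 16 h compound at 37 C, CellTiter-Glo luminescence read at room temperature after 30 min.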

[5] = qHTS assay to identify small molecule antagonists of the farnesoid-X-receptor (FXR) signaling pathway - cell viability counter screen (AID 743221; active = well fitted cell-killing curve with a large enough effect in the repeat runs, not every such curve was filed as active; note: nearly all actives have a fitted effect of over 50% in size)
How it was run: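 In GeneBLAzer FXR-UAS-bla HEK 293T cells stimulated with 50 uM chenodeoxycholic acid (final), compounds acted for 16 h at 37 C. Viability was assessed afterwards by CellTiter-Glo luminescence.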

[6] = qHTS assay to identify small molecule agonists of the vitamin D receptor (VDR) signaling pathway - cell viability counter screen (AID 743224); note: series mostly up to about 63 µM; nearly all actives have a fitted effect of over 50% in size
How it was run: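 Counter screen for cytotoxicity: VDR-bla cells at 2,000 cells/well, 16 h compound exposure, then CellTiter-Glo luminescence after the beta-lactamase measurement.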

[7] = qHTS assay to identify small molecule agonists of the NFkB signaling pathway (AID 1159509; active = well fitted curve in the direction sought with a large enough effect in the signal ratio in the repeat runs, not every such curve was filed as active; the % refers to the signal ratio; note: series mostly up to about 61 µM)
How it was run: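 Pathway activation was measured in ME-180 cells stably expressing beta-lactamase under NF-kB response element control. Substrate cleavage was read as the 460/530 nm emission shift after 5 hr compound incubation.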

[8] = qHTS assay to identify small molecule agonists of the NFkB signaling pathway - cell viability counter screen (AID 1159515; calls by dose curve; note: series mostly up to about 61 µM; nearly all actives have a fitted effect of over 55% in size)
How it was run: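 Counter screen run alongside the NFkB-bla agonist assay: ME-180 reporter cells exposed to compounds for 5 hr, then lysed with CellTiter-Glo in the same wells. Luminescence, read after 30 min, reflects viable cells.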

[9] = qHTS assay to identify small molecule agonists of the endoplasmic reticulum stress response signaling pathway (AID 1159516; active = well fitted activation curve with a large enough effect in the signal ratio in the repeat runs, not every such curve was filed as active; the % refers to the signal ratio)
How it was run: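 For this screen, HeLa cells stably carrying beta-lactamase under the ER stress response element received test compounds, positive controls or DMSO for 5 hr at 37 C; B/G FRET substrate was then added and dual-wavelength emission recorded.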

[10] = qHTS assay to identify small molecule agonists of the endoplasmic reticulum stress response signaling pathway - cell viability counter screen (AID 1159517; calls by dose curve; note: series mostly up to about 61 µM; nearly all actives have a fitted effect of over 50% in size)
How it was run: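 In parallel with the ESRE reporter read, cytotoxicity was scored by CellTiter-Glo luminescence (30 min, room temperature) on HeLa ESRE-bla cells dosed for 5 hr.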

[11] = qHTS assay to identify small molecule antagonists of the retinoid-related orphan receptor gamma (ROR-gamma) signaling pathway - cell viability counter screen (AID 1159520); note: nearly all actives have a fitted effect of over 50% in size
How it was run: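 Tet-on ROR gamma CHO cells were given compounds for 2 hr, then doxycycline hyclate at 1 uM final, and incubated 16 hr at 37 C. Viability was measured as ATP content by CellTiter-Glo luminescence.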

[12] = qHTS assay to identify small molecule agonists of the AP-1 signaling pathway - cell viability counter screen (AID 1159525; calls by dose curve; note: nearly all actives have a fitted effect of over 55% in size)
How it was run: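 Same-well cytotoxicity counter screen of the Tox21 10K library in ME-180 cells. The readout is ATP-dependent luminescence after 5 h compound treatment. Data are normalised to DMSO and tetra n-octyl ammonium bromide controls.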

[13] = qHTS assay to identify small molecule agonists of the AP-1 signaling pathway (AID 1159526; calls by dose curve)
[14] = target: Peroxisome proliferator-activated receptor delta (Homo sapiens) (UniProt Q03181); experiment: qHTS assay to identify small molecule antagonists of the peroxisome proliferator-activated receptor delta (PPARd) signaling pathway (AID 743215; active = well fitted inhibition curve with a large enough effect in the signal ratio in the repeat runs, not every such curve was filed as active; the % refers to the signal ratio;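 note: cells stimulated with agonist L165041 at 300 nM final during compound exposure; series mostly up to about 62 µM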)
How it was run: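 Screen format: qHTS, antagonist mode. HEK293H PPARd-bla cells received compound and 300 nM L165041 (final), 17 h, 37 C. Beta-lactamase detected via FRET substrate fluorescence, 2 h, room temperature.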

[15] = target: Vitamin D3 receptor (Homo sapiens) (UniProt P11473); experiment: qHTS assay to identify small molecule agonists of the vitamin D receptor (VDR) signaling pathway (AID 743222; calls by dose curve)
How it was run: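 Using LiveBLAzer B/G FRET detection, agonism was scored in VDR-bla cells exposed overnight (16 h, 37C) to DMSO-dissolved compounds; substrate incubation was 2 h at room temperature.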

[16] = target: Vitamin D3 receptor (Homo sapiens) (UniProt P11473); experiment: qHTS assay to identify small molecule antagonists of the vitamin D receptor (VDR) signaling pathway (AID 743223; active = well fitted inhibition curve with a large enough effect in the signal ratio in the repeat runs, not every such curve was filed as active; the % refers to the signal ratio)
How it was run: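 Agonist 1alpha,25-dihydroxyvitamin D3 (3 nM in well) was added with each compound to VDR-bla cells preincubated 4 h. Cells stood 16 h at 37C, then FRET substrate 2 h at room temperature; fluorescence intensity recorded.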

[17] = qHTS assay to identify small molecule antagonists of the vitamin D receptor (VDR) signaling pathway - cell viability counter screen (AID 743225); note: nearly all actives have a fitted effect of over 50% in size
How it was run: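 Luminescent cell viability (CellTiter-Glo) in VDR-bla HEK 293T cells after 16 h compound exposure at 37C in the presence of 3 nM final 1-alpha,25-dihydroxy vitamin D3.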

[18] = target: Bile acid receptor (Homo sapiens) (UniProt Q96RI1); experiment: qHTS assay to identify small molecule agonists of the farnesoid-X-receptor (FXR) signaling pathway (AID 743220; active = well fitted activation curve with a large enough effect in the signal ratio in the repeat runs, not every such curve was filed as active; the % refers to the signal ratio)
How it was run: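 FXR-UAS-bla HEK 293T cells carrying a UAS-driven beta-lactamase reporter were plated for 5 h at 37C/5% CO2, then exposed to DMSO-dissolved Tox21 10K compounds for 16 h at 37C. A LiveBLAzer B/G FRET substrate was loaded for 2 h at room temperature before fluorescence reading.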

[19] = target: Bile acid receptor (Homo sapiens) (UniProt Q96RI1); experiment: qHTS assay to identify small molecule antagonists of the farnesoid-X-receptor (FXR) signaling pathway (AID 743217; active = well fitted inhibition curve with a large enough effect in the signal ratio in the repeat runs, not every such curve was filed as active; the % refers to the signal ratio)
How it was run: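 Quantitative HTS, beta-lactamase reporter format: FXR-UAS-bla HEK 293T cells co-treated 16 h at 37 °C with compounds and 50 uM final chenodeoxycholic acid, then read by B/G FRET fluorescence.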

Measured: Potency

Sequence of Vitamin D3 receptor (Homo sapiens) (P11473 whole entry, looked up): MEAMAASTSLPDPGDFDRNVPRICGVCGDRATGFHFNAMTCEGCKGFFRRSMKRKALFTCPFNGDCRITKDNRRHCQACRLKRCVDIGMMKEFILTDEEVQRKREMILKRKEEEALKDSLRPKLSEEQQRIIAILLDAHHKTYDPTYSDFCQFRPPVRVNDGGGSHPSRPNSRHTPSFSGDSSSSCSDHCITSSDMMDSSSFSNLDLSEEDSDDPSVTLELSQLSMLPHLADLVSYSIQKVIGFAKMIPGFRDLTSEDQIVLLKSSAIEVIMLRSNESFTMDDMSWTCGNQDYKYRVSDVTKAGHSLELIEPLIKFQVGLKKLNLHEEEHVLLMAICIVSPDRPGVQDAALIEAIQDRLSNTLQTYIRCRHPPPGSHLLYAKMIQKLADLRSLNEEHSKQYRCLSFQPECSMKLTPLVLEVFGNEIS
Sequence of Bile acid receptor (Homo sapiens) (Q96RI1 whole entry, looked up): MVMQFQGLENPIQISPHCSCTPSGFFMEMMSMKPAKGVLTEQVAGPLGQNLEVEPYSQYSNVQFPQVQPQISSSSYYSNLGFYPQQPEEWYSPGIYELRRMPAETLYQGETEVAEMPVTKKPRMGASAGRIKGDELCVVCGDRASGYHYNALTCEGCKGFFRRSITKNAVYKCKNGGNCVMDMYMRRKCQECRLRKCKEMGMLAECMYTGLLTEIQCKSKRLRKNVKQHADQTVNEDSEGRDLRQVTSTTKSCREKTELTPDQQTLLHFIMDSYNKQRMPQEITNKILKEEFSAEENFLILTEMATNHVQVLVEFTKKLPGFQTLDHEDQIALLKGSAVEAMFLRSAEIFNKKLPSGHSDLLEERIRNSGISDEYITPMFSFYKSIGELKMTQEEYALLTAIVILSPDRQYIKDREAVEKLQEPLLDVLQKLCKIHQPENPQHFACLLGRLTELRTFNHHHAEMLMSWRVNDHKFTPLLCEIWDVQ
Sequence of Peroxisome proliferator-activated receptor delta (Homo sapiens) (Q03181 whole entry, looked up): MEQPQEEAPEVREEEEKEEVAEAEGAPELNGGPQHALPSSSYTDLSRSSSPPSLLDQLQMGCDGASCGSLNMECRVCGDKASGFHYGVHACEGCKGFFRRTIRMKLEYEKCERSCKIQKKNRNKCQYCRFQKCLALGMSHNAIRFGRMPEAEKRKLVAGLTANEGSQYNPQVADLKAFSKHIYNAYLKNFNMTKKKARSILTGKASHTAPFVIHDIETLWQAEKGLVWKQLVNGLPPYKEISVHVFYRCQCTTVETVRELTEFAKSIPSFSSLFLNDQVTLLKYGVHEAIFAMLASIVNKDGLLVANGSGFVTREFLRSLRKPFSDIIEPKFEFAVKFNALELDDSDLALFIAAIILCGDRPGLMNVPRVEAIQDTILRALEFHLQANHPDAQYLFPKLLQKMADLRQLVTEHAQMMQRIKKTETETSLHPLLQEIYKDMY

Cc1cnc(C(=O)NCCc2ccc(S(=O)(=O)NC(=O)NC3CCCCC3)cc2)cn1
not listed: [14] | [15] | [16] | [17] | [18] | [19]
inactive: all other assays above

CCCCCCOCCO
not listed: [18] | [19]
inactive: all other assays above

C=CCNC(N)=S
not listed: [17] | [18] | [19]
inactive: all other assays above

CCCSc1ccc2nc(NC(=O)OC)[nH]c2c1
not listed: [2] | [5] | [14] | [16] | [18] | [19]
inactive: all other assays above

Cc1cccc(O)c1
not listed: [15] | [16] | [17] | [18] | [19]
inactive: all other assays above

FC(F)(F)c1ccc(Cl)c(Cl)c1
not listed: [16] | [18] | [19]
inactive: all other assays above

COS(C)(=O)=O
not listed: [17] | [18] | [19]
inactive: all other assays above

Nc1cc([N+](=O)[O-])ccc1O
not listed: [18] | [19]
inactive: all other assays above

Cc1ccc(S(N)(=O)=O)cc1
not listed: [14] | [17] | [19]
inactive: all other assays above

CCCCCCCCCCCCCCO
not listed: [2] | [14] | [17] | [18] | [19]
inactive: all other assays above

COc1cc(Cc2cnc(N)nc2N)cc(OC)c1OC
not listed: [18] | [19]
inactive: all other assays above

O=C(O)c1cc(=O)c2c(OCC(O)COc3cccc4oc(C(=O)O)cc(=O)c34)cccc2o1
not listed: [15] | [16] | [18] | [19]
inactive: all other assays above

O=P(OC(CCl)CCl)(OC(CCl)CCl)OC(CCl)CCl
not listed: [13] | [18] | [19]
inactive: all other assays above

COCCCOc1ccnc(CS(=O)c2nc3ccccc3[nH]2)c1C (configuration not stated)
not listed: [2] | [14] | [15] | [16] | [17] | [18] | [19]
inactive: all other assays above

CC(=O)OCC(=O)[C@@]12N=C(C)O[C@@H]1C[C@H]1[C@@H]3CCC4=CC(=O)C=C[C@]4(C)[C@H]3[C@@H](O)C[C@@]12C
not listed: [18] | [19]
inactive: all other assays above

CC(=O)CC(=O)Nc1ccccc1C
not listed: [2] | [14] | [18] | [19]
inactive: all other assays above

CN(C)CCC(c1ccc(Cl)cc1)c1ccccn1 (configuration not stated)
not listed: [1] | [2] | [13] | [14] | [15] | [16] | [18] | [19]
inactive: all other assays above

Cc1occc(=O)c1O
not listed: [2] | [14] | [18] | [19]
inactive: all other assays above

CCCCOC(=O)COc1ccc(Cl)cc1Cl
not listed: [2] | [14]
inactive: all other assays above
